Data reported in the supplement of paper PMC11732987, “Enantioselective OTUD7B fragment discovery through chemoproteomics screening and high-throughput optimisation” (Communications Chemistry, 2025).

Assays:
Assay in all cases: log2 ratio of Biotin-Ahx-Ub-VS probe labelling (fragment/DMSO); higher = less target engagement (more negative = stronger competition), active = hit call of the paper (q ≤ 0.05, log2 ratio ≤ -1)
Settings in all cases: compound concentration: 200 uM; treatment time: 3 h
USP34 = USP34 (UniProt Q70CQ2)
Sequence of USP34 (Q70CQ2 whole entry, the tested form may be a part): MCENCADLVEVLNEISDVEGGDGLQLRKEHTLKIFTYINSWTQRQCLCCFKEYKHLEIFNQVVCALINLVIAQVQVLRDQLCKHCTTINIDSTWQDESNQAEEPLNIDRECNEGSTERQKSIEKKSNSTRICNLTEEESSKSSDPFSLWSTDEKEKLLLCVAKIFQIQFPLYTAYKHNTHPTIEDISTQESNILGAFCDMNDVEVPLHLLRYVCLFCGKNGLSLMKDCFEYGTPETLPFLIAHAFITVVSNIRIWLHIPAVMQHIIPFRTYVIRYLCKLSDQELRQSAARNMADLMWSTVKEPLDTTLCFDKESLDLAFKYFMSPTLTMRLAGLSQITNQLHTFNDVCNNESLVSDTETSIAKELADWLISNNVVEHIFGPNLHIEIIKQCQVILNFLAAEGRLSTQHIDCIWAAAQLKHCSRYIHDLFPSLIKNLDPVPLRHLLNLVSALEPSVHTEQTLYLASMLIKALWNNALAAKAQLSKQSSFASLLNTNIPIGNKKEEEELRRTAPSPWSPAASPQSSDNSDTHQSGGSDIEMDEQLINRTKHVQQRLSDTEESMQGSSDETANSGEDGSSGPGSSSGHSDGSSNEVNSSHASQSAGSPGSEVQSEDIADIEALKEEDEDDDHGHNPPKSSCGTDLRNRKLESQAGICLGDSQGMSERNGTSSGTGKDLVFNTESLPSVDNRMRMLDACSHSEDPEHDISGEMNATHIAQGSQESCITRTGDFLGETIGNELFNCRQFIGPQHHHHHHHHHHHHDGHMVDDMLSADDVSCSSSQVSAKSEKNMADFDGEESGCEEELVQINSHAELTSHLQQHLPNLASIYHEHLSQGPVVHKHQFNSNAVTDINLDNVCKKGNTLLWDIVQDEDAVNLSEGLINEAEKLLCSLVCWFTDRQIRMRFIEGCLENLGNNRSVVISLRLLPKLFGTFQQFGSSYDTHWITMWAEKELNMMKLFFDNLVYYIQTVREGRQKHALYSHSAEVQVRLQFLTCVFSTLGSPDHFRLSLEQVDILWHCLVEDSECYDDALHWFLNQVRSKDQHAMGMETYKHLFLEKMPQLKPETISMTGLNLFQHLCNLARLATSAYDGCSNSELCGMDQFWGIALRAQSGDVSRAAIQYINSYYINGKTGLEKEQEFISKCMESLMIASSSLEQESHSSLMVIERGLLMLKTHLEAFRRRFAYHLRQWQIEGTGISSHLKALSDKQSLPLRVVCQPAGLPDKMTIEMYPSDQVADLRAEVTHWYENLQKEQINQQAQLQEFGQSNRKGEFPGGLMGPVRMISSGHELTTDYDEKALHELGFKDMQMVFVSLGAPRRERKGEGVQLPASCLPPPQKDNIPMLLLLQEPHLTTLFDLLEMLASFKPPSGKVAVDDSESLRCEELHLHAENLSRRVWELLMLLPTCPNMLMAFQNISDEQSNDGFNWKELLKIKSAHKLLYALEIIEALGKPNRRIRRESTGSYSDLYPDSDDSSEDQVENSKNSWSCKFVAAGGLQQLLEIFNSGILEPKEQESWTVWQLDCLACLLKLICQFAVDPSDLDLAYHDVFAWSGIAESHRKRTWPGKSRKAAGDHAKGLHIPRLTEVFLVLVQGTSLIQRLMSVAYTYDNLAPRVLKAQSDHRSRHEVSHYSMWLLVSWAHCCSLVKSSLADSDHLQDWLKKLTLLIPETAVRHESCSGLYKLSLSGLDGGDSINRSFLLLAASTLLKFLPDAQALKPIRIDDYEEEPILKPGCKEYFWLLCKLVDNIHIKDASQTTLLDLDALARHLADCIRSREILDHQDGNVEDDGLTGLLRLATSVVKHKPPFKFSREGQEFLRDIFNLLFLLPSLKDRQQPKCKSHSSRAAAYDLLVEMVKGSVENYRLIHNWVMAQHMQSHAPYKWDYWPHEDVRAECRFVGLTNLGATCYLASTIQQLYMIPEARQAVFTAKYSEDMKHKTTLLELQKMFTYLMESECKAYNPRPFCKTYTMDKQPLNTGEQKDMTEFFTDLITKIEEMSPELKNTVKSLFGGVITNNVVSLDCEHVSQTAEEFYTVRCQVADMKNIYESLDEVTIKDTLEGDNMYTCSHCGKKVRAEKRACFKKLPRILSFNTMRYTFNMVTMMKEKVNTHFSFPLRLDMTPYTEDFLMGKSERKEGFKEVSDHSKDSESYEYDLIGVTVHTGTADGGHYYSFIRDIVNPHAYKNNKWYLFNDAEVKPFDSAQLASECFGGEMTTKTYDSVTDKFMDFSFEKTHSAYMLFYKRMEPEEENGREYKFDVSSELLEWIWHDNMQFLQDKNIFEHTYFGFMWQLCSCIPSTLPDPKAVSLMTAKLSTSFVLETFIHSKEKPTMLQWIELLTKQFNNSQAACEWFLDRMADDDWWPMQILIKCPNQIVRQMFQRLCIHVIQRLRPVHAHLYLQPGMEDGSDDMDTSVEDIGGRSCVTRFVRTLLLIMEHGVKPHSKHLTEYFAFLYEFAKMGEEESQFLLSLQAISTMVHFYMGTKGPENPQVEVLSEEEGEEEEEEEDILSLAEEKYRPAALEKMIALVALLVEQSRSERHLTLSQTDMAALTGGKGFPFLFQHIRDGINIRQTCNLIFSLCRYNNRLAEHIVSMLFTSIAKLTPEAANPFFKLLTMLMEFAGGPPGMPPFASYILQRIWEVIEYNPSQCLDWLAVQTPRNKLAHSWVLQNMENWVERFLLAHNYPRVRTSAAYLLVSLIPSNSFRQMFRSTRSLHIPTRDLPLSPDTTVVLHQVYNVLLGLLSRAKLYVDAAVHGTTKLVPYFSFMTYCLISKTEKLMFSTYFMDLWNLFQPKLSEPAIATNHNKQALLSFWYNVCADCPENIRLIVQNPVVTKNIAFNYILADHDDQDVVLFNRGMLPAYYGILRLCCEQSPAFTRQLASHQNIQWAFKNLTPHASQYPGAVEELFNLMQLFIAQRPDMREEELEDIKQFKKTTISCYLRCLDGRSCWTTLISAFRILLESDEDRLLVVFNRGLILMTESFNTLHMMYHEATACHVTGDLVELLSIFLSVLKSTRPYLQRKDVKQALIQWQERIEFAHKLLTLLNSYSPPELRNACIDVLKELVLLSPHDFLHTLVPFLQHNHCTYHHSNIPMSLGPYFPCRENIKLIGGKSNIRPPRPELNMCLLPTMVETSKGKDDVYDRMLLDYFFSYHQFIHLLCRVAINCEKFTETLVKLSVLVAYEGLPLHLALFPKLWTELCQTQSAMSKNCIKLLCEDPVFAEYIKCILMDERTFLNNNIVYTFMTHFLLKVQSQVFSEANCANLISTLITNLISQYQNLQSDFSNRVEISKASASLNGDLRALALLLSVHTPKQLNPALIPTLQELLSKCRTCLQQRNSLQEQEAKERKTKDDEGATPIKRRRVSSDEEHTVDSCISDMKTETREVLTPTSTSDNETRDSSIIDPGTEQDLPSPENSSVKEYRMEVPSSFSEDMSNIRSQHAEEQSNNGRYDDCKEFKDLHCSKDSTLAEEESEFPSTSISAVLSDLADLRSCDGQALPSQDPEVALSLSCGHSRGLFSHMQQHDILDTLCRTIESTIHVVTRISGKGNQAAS
Procedure, shortened: (§1)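 Global-median-normalised Spectronaut label-free quantities were compared by unpaired t-test, and values are average log2 ratios of fragment over vehicle. Only proteins with ≥2 unique peptides were used. HEK293T lysate (495 µg per sample) was treated in triplicate with fragment at 200 µM or vehicle for 3 h and then with Biotin-Ahx-Ub-VS at 0.5 µM final for 1 h. Labelled DUBs were then NeutrAvidin-enriched, digested with LysC and trypsin, and run by diaPASEF LC-MS/MS.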

USP36 = biological target: T1, USP36 (UniProt Q9P275)
T1 sequence (whole entry): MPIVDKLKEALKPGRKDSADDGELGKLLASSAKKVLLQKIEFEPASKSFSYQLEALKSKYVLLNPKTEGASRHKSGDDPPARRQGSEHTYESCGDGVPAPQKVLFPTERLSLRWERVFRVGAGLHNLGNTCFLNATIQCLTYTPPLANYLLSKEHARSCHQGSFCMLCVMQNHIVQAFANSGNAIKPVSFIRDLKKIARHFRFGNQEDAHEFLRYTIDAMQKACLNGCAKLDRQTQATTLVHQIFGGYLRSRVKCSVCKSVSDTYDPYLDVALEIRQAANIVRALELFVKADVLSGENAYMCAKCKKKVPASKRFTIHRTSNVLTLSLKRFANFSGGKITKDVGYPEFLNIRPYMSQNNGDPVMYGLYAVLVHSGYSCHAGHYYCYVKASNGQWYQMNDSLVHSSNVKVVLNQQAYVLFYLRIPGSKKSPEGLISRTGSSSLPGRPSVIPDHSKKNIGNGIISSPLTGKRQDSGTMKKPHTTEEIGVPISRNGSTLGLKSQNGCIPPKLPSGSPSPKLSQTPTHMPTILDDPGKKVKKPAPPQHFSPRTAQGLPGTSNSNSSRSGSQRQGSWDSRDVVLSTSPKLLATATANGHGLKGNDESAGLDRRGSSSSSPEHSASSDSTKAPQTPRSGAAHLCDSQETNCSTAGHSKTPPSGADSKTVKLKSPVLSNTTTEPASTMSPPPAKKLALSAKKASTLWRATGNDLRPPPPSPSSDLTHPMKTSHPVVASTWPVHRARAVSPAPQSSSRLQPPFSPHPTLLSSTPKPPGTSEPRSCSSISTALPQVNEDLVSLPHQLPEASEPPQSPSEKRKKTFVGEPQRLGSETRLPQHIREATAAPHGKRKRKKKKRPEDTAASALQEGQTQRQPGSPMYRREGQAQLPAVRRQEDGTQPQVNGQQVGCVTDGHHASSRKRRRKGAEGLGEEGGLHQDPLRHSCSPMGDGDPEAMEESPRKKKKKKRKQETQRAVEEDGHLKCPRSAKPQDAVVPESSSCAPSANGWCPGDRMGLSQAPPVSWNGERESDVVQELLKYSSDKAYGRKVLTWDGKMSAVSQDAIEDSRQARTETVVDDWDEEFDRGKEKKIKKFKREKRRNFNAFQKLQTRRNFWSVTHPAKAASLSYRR
Procedure, shortened: as §1

USP38 = biological target: T2, USP38 (UniProt Q8NB14)
T2 sequence (whole entry): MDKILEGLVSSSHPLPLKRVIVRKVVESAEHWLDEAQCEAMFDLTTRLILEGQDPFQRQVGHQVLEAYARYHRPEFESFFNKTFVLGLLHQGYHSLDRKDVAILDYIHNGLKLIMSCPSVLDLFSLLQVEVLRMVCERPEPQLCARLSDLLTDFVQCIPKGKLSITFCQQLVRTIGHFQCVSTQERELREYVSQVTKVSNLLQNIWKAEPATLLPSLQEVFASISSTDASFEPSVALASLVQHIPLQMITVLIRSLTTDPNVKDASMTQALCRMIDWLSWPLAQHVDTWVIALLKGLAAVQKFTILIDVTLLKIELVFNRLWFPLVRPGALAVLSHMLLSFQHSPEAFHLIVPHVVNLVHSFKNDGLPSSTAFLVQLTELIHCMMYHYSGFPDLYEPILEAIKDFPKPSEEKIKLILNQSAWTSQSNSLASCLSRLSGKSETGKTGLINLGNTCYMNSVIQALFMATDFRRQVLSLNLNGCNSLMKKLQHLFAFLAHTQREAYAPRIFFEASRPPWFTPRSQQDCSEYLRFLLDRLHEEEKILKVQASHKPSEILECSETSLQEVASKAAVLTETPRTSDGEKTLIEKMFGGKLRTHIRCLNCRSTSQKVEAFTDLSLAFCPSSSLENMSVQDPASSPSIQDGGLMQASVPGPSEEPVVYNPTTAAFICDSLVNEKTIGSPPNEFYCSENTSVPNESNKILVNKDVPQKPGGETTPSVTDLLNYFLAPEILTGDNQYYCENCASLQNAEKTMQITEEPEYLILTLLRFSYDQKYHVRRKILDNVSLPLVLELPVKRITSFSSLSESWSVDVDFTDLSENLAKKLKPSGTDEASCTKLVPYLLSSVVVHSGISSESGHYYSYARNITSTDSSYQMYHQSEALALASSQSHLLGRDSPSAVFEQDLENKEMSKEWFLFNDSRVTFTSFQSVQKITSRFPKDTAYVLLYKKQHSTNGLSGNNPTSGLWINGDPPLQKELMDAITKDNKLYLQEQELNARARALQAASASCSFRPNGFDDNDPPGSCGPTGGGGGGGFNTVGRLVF
Procedure, shortened: as §1

USP39 = biological target: T3, USP39 (UniProt Q53GS9)
T3 sequence (whole entry): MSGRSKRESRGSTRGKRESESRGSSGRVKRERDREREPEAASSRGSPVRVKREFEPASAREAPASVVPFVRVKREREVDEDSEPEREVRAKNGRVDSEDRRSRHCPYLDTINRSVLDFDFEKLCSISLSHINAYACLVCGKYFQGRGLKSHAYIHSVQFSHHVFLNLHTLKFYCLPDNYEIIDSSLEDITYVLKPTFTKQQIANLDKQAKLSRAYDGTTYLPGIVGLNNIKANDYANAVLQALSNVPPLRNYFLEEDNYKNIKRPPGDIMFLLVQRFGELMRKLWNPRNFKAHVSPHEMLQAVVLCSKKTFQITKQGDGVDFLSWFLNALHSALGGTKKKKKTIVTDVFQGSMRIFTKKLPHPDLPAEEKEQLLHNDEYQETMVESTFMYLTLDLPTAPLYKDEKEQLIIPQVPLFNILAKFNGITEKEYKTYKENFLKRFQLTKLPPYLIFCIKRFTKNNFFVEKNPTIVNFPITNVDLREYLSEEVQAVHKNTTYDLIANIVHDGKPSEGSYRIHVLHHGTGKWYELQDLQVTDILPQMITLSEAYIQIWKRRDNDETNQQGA
Procedure, shortened: as §1

USP4 = biological target: T4, USP4 (UniProt Q13107)
T4 sequence (whole entry): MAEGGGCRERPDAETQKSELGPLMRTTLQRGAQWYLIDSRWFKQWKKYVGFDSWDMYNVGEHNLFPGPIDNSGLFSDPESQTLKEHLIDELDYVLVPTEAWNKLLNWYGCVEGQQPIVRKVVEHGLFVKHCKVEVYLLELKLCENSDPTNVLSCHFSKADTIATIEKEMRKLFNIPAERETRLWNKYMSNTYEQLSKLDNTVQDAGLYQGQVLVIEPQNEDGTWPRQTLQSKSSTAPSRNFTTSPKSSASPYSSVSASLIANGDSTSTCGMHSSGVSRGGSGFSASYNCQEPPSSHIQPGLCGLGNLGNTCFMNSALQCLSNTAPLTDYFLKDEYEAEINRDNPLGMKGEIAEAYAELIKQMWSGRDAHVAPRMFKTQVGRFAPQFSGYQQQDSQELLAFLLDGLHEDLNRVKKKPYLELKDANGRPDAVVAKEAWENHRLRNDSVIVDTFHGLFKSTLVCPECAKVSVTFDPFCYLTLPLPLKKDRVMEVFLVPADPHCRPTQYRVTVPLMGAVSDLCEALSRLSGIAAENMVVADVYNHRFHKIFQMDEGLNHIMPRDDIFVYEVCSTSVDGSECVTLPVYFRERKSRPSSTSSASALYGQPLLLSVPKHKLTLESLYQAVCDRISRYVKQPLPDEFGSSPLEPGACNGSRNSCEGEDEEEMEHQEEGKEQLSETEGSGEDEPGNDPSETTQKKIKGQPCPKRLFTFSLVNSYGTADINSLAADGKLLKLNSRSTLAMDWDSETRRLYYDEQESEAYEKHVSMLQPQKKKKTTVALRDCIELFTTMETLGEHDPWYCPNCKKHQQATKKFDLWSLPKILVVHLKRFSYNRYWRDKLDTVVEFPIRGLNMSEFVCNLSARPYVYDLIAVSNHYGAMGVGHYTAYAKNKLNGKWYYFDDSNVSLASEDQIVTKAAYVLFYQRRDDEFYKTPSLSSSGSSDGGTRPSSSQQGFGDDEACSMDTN
Procedure, shortened: as §1

Measured: log2 ratio of Biotin-Ahx-Ub-VS probe labelling

Cl.O=C(CCl)N1CCC(n2nc3ccccc3n2)CC1
inactive: USP34 -0.257 | USP36 0.0455 | USP38 -0.223 | USP39 -0.0437 | USP4 -0.443
